Bioassay records: PubChem, National Center for Advancing Translational Sciences (NCATS)
HEK293 tox – cytotoxic in the GLP-1 receptor inverse agonist counter-screen | HEK293 cAMP-luciferase reporter cells, luminescence, 24 h | Potency, µM (highest dose often 38.3 µM), for inactives: at the highest dose activity change, negative = inhibition, usual class: inhibitors | 410,000 compounds, 0.13% hits | AID 624418;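 also: loss of luciferase light is scored as toxicity; potency is read from the fitted curve at half-maximal effect; % is scaled to controls: 0 for no effect and ±100 for the full control effect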
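A 23 nL compound transfer followed 12 hours of cell culture at 37 deg C; exposure then lasted 24 hr. Luciferase assay detection reagent was dispensed and plates read for luminescence after a 12 min room-temperature wait.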
GLP1R ag – activates the human GLP-1 receptor; 380,000 compounds, 0.007% hits; HEK293 GLP-1R CRE-luciferase, luminescence, 4-6 h; cells express a hypersensitive GLP-1R form; Potency, µM (top dose mostly 45.6 µM), inactives show at the top dose activation, most hits filed as activators; P43220; also: potency is read from the fitted curve at half-maximal effect; % of control where 0% means no effect
Target sequence (P43220 whole entry, looked up): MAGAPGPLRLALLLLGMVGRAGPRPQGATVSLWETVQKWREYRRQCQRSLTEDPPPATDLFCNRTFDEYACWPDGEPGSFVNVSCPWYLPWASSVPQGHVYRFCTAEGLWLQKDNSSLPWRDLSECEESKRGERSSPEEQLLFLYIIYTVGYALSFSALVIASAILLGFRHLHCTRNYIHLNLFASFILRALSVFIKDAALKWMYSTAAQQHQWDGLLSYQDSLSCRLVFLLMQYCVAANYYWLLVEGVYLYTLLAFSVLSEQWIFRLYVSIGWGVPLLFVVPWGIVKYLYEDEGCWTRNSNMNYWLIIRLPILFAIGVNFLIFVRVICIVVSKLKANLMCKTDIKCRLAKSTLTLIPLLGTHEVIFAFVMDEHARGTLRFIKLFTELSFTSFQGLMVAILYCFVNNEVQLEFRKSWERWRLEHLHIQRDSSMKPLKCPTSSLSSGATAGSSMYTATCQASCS
DRD3 agonist – activates the human D3 dopamine receptor. P35462. D3R DiscoveRx beta-arrestin cells, luminescence, 90 min. max activation, %. 410,000 compounds, 0.58% hits. AID 652048; in the data active = max activation above about 30%; also: 0% is about no effect
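Agonist-mode cell screen: cells plated at 1500/well and incubated overnight at 37 °C, then exposed to library compounds for 90 min at 37 °C. Detection reagent was added for 30–60 min at room temperature, and luminescence was read.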
GLP-1R inv ag – acts as inverse agonist at human GLP-1 receptor | HEK293 GLP-1R CRE-luciferase, luminescence, 24 h; GLP-1R form is constitutively active | P43220 | 410,000 compounds, 1.6% hits | Potency, µM (titrated, usually from 38.3 µM), for the others: at the highest dose activity change, negative = inhibition, usual class: inhibitors; also: potency is read from the fitted curve at half-maximal effect; % is scaled to controls: 0 for no effect and ±100 for the full control effect; nearly all actives have a fitted effect of over 55% in size
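Using stably transfected HEK293 (constitutively active GLP-1R, cAMP-luciferase reporter), compounds were incubated 24 hr and luciferase measured by luminescence.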
DRD3 antagonist – antagonists of human D3 dopamine receptor; D3R cells, DiscoveRx beta-arrestin luminescence, antagonist mode; stronger effect = lower value; 360,000 compounds, 2.5% hits; P35462; max response, negative = inhibition, %; in the data active = max response below about -50%; inconclusive = no clear call, values can overlap the other calls; also: % is scaled to controls: 0 for no effect and ±100 for the full control effect
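Cells expressing the human receptor were seeded at 1500 cells/well, incubated overnight at 37 degrees C in 5% CO2, then exposed to library compounds with dopamine controls for 90 minutes at 37 degrees C before luminescent detection.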
ClpP mod – qHTS Assay for Activators of ClpP. ATP-dependent Clp protease proteolytic subunit (Bacillus subtilis (strain 168)), P80244. purified B. subtilis ClpP, FRET peptide cleavage, 20 min. Potency, µM (doses to about 57.5 µM), for the others: at the top dose activity change, negative = active. 340,000 compounds, 1.9% hits; active = well fitted falling curve with a large enough effect; inconclusive = small, poorly fitted or top-dose-only effect; inactive = no such curve, though single readings can be large or run the other way; also: potency is read from the fitted curve at half-maximal effect; the source files actives as falling curves though it sought activators and does not explain the sign; nearly all actives have a fitted effect of over 65% in size
Target sequence (P80244 whole entry, looked up): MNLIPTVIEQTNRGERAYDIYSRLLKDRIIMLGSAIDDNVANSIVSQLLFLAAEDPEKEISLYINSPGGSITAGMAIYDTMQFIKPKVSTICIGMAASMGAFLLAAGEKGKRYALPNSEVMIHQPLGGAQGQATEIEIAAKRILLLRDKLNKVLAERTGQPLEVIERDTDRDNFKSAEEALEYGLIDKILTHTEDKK
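FRET quenching reversal measured ClpP activation: 10 microg/mL B. subtilis ClpP at pH 8 with the FRET-FV decapeptide, read at 430 nm after 320 nm excitation. The 20-min minus 0-min signal was scaled between DMSO/no-enzyme wells and ADEP (5.8 microM final).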
* marks the source's active call; other numbers are inactive results; ? = inconclusive; / = no result shown; [ ] = dose if it differs, or a comment. Only some compounds are listed: those with a hit (about 5.7% of all), similar ones and a draw of the others. Unless noted, calls follow the shape of the dose curve; as a rule, active = well fitted curve in the direction sought with a large enough effect; inconclusive = small, poorly fitted or top-dose-only effect, or another doubt; inactive = no such curve, though single readings can be large; an effect the other way counts as inactive or inconclusive.

SMILES	HEK293 tox	GLP1R ag	DRD3 agonist	GLP-1R inv ag	DRD3 antagonist	ClpP mod
CN1CCC(OC(=O)COc2ccc(Br)cc2)CC1	-2%[7.66 µM]	5%	-3	2%[7.66 µM]	7	/
CC(C)n1cc(C(=O)c2cc(Br)ccc2O)cc(C#N)c1=O	-6%	-3%	6	0%	-67*	0%
N#C/C(=C\c1c(Oc2ccc(Br)cc2)nc2ccccn2c1=O)c1nc2ccccc2s1	175%	/	19	7%	/	?
COc1ccc(N2C(=O)Cc3cc(OC)c(OC)cc3C2c2ccc(F)cc2)cc1 (centres undefined)	3%	/	-10	-3%	/	-1%
CCOC(=O)c1ccccc1NC(=O)NCc1cccn1Cc1ccc(F)cc1	-13%	/	-7	?	/	?
Cc1ccc(NC(=S)NC2CCN(Cc3ccccc3)CC2)cc1C	-30%	6%	0	?	-52*	1%
Cc1sc2ncnc(-n3cnc4ccccc43)c2c1C	?	-1%	-4	-23%	14	28µM*
Cc1ccc(C(=O)Nc2cccc(C(F)(F)F)c2)cc1NC(=O)c1c[nH]c2cc(C(F)(F)F)ccc2c1=O	-15%	2%	3	0%	0	0%
Nc1nc(N2CCN(C/C=C/c3ccccc3)CC2)nc2ccccc12	-21%	3%	-15	?	-64*	-12%
CCc1cccc(NC(=O)C2CCCN(c3ncnc4c3nc3n4CCCCC3)C2)c1 (centres undefined)	-10%	8%	3	6.3µM*	-13	/
CCOC(=O)c1cccc(NC(=O)NC2COc3ccccc3C2)c1 (centres undefined)	-14%	/	-12	?	/	-6%
O=C(NC1CCN(Cc2ccccc2)CC1)c1cccc(S(=O)(=O)Nc2ccc(F)cc2)c1	11µM*	0%	-25	7.1µM*	?	0%
CC(C)NCCOc1cccc(Br)c1	-1%	-4%	-2	-17%	-75*	-2%
O=c1[nH]c(N2CCN(Cc3ccccc3)CC2)nc2c1CCC2	16%	3%	-7	4%	-9	/
CCOC(=O)c1c(CN2CCN(CCO)CC2)n(-c2ccccc2)c2cc(Br)c(O)cc12	?	16%	-1	2.2µM*	-13	/
COc1ccc(CC(=O)NO)cc1OC	/	/	/	/	/	1%
COCc1ccc(-c2c(-c3ccsc3)sc3ccccc23)cc1	4%	17%	-5	?	0	-24%
Cc1cccc(Oc2nc3c(C)cccn3c(=O)c2/C=C(\C#N)c2nc3ccccc3s2)c1	15%	/	-7	7%	/	4%
O=C(Nc1nc(-c2cc3ccccc3o2)cs1)c1ccc(S(=O)(=O)N2CCCC2)cc1	-13%	1%	1	?	-5	160%
CCNC(=O)N1c2ccc(OC)cc2C(C)=CC1(C)C	-5%	1%	-3	-7%	-24	32µM*
O=c1[nH]ncc(N2CCN(C(c3ccccc3)c3ccccc3)CC2)c1Cl	8%	-1%	0	13µM*	-4	28µM*
Cc1noc(C)c1COc1ccc(C(=O)Nc2ccccn2)cc1	6%	-1%	4	18%	-11	-1%
COc1ccc(Cl)cc1NC(=O)Nc1cccc([N+](=O)[O-])c1C	-9%	0%	-17	?	-76*	1%
COc1ccc(N2C(=O)c3ccccc3NC23CCCCC3)cc1	-18%	-3%	4	2%	4	28µM*
CCOC(=O)c1ccc(NS(=O)(=O)c2cc(-c3onc(C)c3C)ccc2C)cc1	13%	/	9	17%	/	-2%
SMILES	HEK293 tox	GLP1R ag	DRD3 agonist	GLP-1R inv ag	DRD3 antagonist	ClpP mod
Cc1oc2cc(O)ccc2c(=O)c1Oc1ccccc1	0%	2%	-5	-13%	0	11µM*
CCOc1ccc(CCNC(=O)CCc2cn(Cc3ccc(F)cc3)c3ccccc23)cc1	-7%	/	-20	?	/	-30%
O=C1NC[C@H](CCCCN2C[C@H](Cc3ccc(O)cc3)N(CCC3CCCCC3)C(=O)C2=O)N(CCc2ccc(O)cc2)C1=O	3%	1%	6	7%	0	2%
COCCn1c(C)cc(C(=O)CSc2nc(C)nc3sc4c(c23)CCC4)c1C	2%	-4%	54*	-9%	40	0%
O=C(NC1CCN(Cc2ccccc2)CC1)c1ccccc1NS(=O)(=O)c1ccc(F)cc1	22%	3%	-10	-16%	-12	0%
CCOC(=O)/C(C#N)=C/c1ccc(-c2ccc(C)cc2)o1	62%	/	1	2%	/	2%
CCOc1ccc(NC(=O)c2cn(CC(C)C)c(=O)c3c2c2ccccc2n3C)cc1	10%	-6%	1	13%	24	-4%
CS/C(=N\S(=O)(=O)c1cccs1)Nc1ccc(F)c(Cl)c1	5%	3%	-4	-27%	-20	20µM*
CN1CCCC2(CCCN(Cc3nc(Cc4cccc(C(F)(F)F)c4)no3)C2)C1 (centres undefined)	-16%	-4%	-8	?	-4	/
COc1ccc(CNC(=O)CN2C(=O)c3cccnc3Oc3ccc(C)cc32)cc1	-33%	/	-17	-8%	/	2%
Cc1c(N=C2C=CC(=O)c3ccccc32)c(=O)n(-c2ccccc2)n1C	-8%	0%	-11	72%	-55*	/
CCOC(=O)c1ccccc1NCN1C(=O)CSC1=O	-10%	-8%	7	1%	-24	28µM*
C/C(=C\c1ccccc1)CN1CCN(c2ccccc2)CC1	2%	-4%	-27	-11%	-109*	0%
O=c1ccn(Cc2ccccc2)c(=O)n1Cc1ccccc1	0%	0%	-1	?	-50*	0%
Cc1cc(C)cc(S(=O)(=O)N2CCN(c3nc(-c4cccs4)nc4ccccc34)CC2)c1	/	/	/	/	/	4%
CCOC(=O)/C(=N\Nc1ccccc1Cl)N(C)C1CCCCC1	7%	16%	0	8.9µM*	10	1%
CN(C)CCCNc1oc(-c2ccc(Cl)cc2)nc1C#N	-8%	-11%	-1	5µM*	-17	6%
CCN(CC)c1ccc(/C=N/NC(=S)NCc2ccccc2)cc1	-16%	7%	0	-38%	-8	25µM*
Cc1ccc(SCc2nc(-c3ccc(C(=O)NCC(C)c4ccccc4)cc3)oc2C)cc1 (centres undefined)	0%	/	-14	4.5µM*	/	4%
